Laboratory results reported in PubChem BioAssay (NCATS).
“And” between values parts separate entries of the source, which are not always exact repeats. Identical values can stand only once. Inconclusive results are not listed. Where a structure was tested more than once in an assay, its records may differ in their call. The source made the active and inactive calls. Unless noted, calls follow the shape of the full dose curve. Where a SMILES comes first, the peptide text is derived from it. [ ]: non-standard residue; d: D form. pGlu = O=C1CC[C@@H](C(=O)O)N1; Thz = O=C(O)[C@@H]1CSCN1

Tests used:
[1] = biological target: Glucocorticoid receptor (Homo sapiens) (UniProt P04150); assay: qHTS assay for small molecule antagonists of glucocorticoid receptor signaling (AID 588533; active = well fitted inhibition curve with a large enough effect in the signal ratio, with a control signal flat, not every such curve was filed as active; the % refers to the signal ratio;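 also: cells stimulated with 2 nM dexamethasone as agonist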; also: potency is read from the fitted curve at half-maximal effect)
Glucocorticoid receptor (Homo sapiens), sequence (P04150 whole entry, looked up): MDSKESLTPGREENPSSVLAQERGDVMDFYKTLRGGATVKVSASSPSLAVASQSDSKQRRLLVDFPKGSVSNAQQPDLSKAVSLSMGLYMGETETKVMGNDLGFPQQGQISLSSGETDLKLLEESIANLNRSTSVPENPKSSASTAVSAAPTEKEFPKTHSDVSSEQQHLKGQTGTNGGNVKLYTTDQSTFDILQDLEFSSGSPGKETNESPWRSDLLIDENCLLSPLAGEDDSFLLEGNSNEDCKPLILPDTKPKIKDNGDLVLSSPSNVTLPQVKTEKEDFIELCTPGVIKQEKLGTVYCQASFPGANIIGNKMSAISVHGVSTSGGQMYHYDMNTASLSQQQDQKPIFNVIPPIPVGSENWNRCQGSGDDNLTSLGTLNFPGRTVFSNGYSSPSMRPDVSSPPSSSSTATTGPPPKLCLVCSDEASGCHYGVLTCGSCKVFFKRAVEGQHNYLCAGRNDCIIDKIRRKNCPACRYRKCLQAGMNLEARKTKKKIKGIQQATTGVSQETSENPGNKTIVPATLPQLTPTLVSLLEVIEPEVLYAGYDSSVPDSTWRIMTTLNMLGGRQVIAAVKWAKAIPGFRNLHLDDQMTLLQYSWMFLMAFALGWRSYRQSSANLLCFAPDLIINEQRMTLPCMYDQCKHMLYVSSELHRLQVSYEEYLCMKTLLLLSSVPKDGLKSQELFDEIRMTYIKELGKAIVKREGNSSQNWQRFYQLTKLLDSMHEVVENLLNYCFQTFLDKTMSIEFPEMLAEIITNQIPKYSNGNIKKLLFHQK
Outline: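 Antagonist-mode qHTS: compound titrations added to GRE-bla HeLa cells, then dexamethasone 2 nM final; 18 h, 37 C. CCF4 FRET fluorescence normalized to dexamethasone and DMSO; IC50 from Hill fit.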

[2] = qHTS assay for small molecule antagonists of peroxisome proliferator-activated receptor delta signaling (AID 588535); conditions: HEK293T PPARd-UAS-bla, beta-lactamase FRET ratio, 18 h; 460 nm channel;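 also: cells co-treated with a PPAR-delta agonist as stimulator during compound exposure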
Outline: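 Reporter: UAS-bla under PPAR-delta response element, HEK293T host. Medium: 2% charcoal/dextran FBS. Dosing: titration, 18 hrs, 37 C. Detection: CCF4, 2 hrs RT, 405 ex/460 and 530 em.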

[3] = biological target: Peroxisome proliferator-activated receptor gamma (Homo sapiens) (UniProt P37231); assay: qHTS assay for small molecule agonists of peroxisome proliferator-activated receptor gamma signaling (AID 588536; active = well fitted curve in the direction sought with a large enough effect in the signal ratio, with a control signal flat, not every such curve was filed as active; the % refers to the signal ratio;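 also: 0% = DMSO basal wells and 100% = rosiglitazone at 2 µM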)
Peroxisome proliferator-activated receptor gamma (Homo sapiens), sequence (P37231 whole entry, looked up): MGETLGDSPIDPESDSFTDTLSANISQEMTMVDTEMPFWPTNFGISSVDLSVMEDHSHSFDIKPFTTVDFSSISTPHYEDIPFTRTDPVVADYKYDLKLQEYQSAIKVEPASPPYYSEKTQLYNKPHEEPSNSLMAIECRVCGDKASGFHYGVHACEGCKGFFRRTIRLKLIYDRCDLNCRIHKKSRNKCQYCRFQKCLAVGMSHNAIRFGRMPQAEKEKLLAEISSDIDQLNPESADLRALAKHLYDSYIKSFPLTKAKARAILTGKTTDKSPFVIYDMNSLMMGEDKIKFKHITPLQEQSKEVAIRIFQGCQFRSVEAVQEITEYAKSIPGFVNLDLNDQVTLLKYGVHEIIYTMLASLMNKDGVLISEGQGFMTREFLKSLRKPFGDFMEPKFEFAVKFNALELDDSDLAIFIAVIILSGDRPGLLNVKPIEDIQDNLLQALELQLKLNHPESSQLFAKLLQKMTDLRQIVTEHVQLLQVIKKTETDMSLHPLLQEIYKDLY
Outline: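 Ratiometric blue/green fluorescence (405 nm excitation; 460 and 530 nm emission) from CCF4-loaded HEK293 reporter cells serves as signal. Exposure to test compounds lasts 16 h at 37 C in medium containing 1% charcoal/dextran-treated serum.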

[4] = biological target: Peroxisome proliferator-activated receptor gamma (Homo sapiens) (UniProt P37231); assay: qHTS assay for small molecule antagonists of peroxisome proliferator-activated receptor gamma signaling (AID 588537; active = well fitted inhibition curve with a large enough effect in the signal ratio, with a control signal flat, not every such curve was filed as active; the % refers to the signal ratio; also: potency is read from the fitted curve at half-maximal effect)
Outline: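 We seeded GeneBLAzer HEK293 reporter cells at 3000 per well, allowed 6-6.5 h attachment at 37 C, then co-treated with test compound titrations and 50 nM rosiglitazone overnight (16 h). Inhibition was quantified from 460/530 nm emission ratios.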

[5] = biological target: Vitamin D3 receptor (Homo sapiens) (UniProt P11473); assay: qHTS assay for small molecule antagonists of vitamin D receptor signaling (AID 588541);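 also: receptor activated by calcitriol during compound treatment; series mostly up to about 77 µM; % is scaled to controls: 0 for no effect and ±100 for the full control effect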
Vitamin D3 receptor (Homo sapiens), sequence (P11473 whole entry, looked up): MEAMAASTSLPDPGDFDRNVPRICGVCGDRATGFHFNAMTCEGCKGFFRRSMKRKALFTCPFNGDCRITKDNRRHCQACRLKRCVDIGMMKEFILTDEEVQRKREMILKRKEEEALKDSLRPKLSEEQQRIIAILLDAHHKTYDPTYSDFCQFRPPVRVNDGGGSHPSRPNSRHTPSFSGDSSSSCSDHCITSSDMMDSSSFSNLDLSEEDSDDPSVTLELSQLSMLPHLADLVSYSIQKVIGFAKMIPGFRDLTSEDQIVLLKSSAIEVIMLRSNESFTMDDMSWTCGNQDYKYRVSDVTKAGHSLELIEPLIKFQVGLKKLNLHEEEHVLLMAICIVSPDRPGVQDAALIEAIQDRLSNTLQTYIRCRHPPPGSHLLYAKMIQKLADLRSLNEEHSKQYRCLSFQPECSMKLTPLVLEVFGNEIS
Outline: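 VDR-UAS-bla HEK293T cells (2000/well, 2% charcoal-stripped FBS) were treated with titrated compounds plus 1-alpha,25-dihydroxyvitamin D3 (50 nM or 3 nM final) for 16 h at 37 C. CCF4 beta-lactamase fluorescence was read; Hill fits gave IC50.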

[6] = biological target: Vitamin D3 receptor (Homo sapiens) (UniProt P11473); assay: qHTS assay for small molecule agonists of vitamin D receptor signaling (AID 588543);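 also: 0% = DMSO basal and 100% = reference agonist control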
Outline: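 GeneBLAzer VDR-UAS-bla HEK293T cells in 2% charcoal-stripped FBS medium were dosed with compound titrations for 16 h at 37 °C; CCF4 β-lactamase readout (405 nm ex, 460/530 nm em). EC50 and efficacy from Hill fits, normalized to 50 nM calcitriol (100%) and DMSO (0%).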

[7] = qHTS assay for small molecule agonists of retinoid X receptor alpha signaling (AID 588544); conditions: HEK293T RXRa-UAS-bla, beta-lactamase reporter, 18 h; 530 nm emission
[8] = biological target: Retinoic acid receptor RXR-alpha (Homo sapiens) (UniProt P19793); assay: as above
Retinoic acid receptor RXR-alpha (Homo sapiens), sequence (P19793 whole entry, looked up): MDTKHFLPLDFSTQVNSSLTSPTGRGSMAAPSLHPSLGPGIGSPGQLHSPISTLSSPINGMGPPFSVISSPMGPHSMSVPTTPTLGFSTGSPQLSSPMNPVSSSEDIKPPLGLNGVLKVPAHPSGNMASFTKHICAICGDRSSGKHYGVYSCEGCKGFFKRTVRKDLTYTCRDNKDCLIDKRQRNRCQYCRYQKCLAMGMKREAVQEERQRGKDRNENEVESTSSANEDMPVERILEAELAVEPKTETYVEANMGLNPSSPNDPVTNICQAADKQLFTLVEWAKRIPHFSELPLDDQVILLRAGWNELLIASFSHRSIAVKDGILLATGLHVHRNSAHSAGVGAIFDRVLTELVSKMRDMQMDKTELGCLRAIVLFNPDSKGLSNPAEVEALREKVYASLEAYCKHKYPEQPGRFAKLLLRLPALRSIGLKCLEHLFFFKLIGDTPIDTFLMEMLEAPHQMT

[9] = biological target: Thyroid hormone receptor beta (Homo sapiens) (UniProt P10828); assay: qHTS assay for small molecule agonists of thyroid hormone receptor beta signaling (AID 588545);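 also: 0% = DMSO only and 100% = 10 nM T3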
Thyroid hormone receptor beta (Homo sapiens), sequence (P10828 whole entry, looked up): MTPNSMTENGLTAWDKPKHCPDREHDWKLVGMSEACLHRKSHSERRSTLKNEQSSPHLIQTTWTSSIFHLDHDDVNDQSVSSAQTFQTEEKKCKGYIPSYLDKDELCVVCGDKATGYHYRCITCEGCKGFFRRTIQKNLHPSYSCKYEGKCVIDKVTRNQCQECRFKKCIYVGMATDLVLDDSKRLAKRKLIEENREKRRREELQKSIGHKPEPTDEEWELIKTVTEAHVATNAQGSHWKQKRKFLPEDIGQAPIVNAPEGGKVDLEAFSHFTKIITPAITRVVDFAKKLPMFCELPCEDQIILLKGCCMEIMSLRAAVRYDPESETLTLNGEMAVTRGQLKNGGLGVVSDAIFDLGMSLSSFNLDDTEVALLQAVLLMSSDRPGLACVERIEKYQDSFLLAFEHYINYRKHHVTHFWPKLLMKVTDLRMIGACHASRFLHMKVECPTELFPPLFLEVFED
Outline: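 Beta-lactamase reporter activity under TR response element control is measured in HEK 293 cells after 18 hrs compound exposure. Signal is ratiometric CCF4 fluorescence, 460/530 nm.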

[10] = qHTS assay for small molecule antagonists of retinoid X receptor alpha signaling (AID 588546; active = well fitted inhibition curve with a large enough effect in the signal ratio, with a control signal flat, not every such curve was filed as active; the % refers to the signal ratio;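 also: cells stimulated with 9-cis-retinoic acid as agonist; % is scaled to controls: 0 for no effect and ±100 for the full control effect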); conditions: HEK293T RXRa-UAS-bla, beta-lactamase ratio, antagonist mode; measured here: W530 green channel, cytotoxicity proxy
Outline: (§1)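 Beta-lactamase reporter inhibition, read as CCF4 fluorescence ratio (ex 405, em 460/530 nm) after 2 h at RT. HEK293T UAS-bla cells, 2500/well, were stimulated with 9-cis-RA at 500 or 100 nM final alongside test compound for 18 h at 37 C.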

[11] = biological target: Retinoic acid receptor RXR-alpha (Homo sapiens) (UniProt P19793); assay: as above; conditions: HEK293T RXRa-UAS-bla, beta-lactamase ratio, antagonist mode
Outline: as §1

[12] = biological target: Voltage-gated inwardly rectifying potassium channel KCNH2 (Homo sapiens) (UniProt Q12809); assay: qHTS Assay for Small Molecule Inhibitors of the Human hERG Channel Activity (AID 588834; active = well fitted curve in the direction sought with a large enough effect; an effect the other way counts as inactive or inconclusive;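 also: lower thallium flux fluorescence means stronger hERG block; nearly all actives have a fitted effect of over 50% in size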; also: potency is read from the fitted curve at half-maximal effect)
Voltage-gated inwardly rectifying potassium channel KCNH2 (Homo sapiens), sequence (Q12809 whole entry, looked up): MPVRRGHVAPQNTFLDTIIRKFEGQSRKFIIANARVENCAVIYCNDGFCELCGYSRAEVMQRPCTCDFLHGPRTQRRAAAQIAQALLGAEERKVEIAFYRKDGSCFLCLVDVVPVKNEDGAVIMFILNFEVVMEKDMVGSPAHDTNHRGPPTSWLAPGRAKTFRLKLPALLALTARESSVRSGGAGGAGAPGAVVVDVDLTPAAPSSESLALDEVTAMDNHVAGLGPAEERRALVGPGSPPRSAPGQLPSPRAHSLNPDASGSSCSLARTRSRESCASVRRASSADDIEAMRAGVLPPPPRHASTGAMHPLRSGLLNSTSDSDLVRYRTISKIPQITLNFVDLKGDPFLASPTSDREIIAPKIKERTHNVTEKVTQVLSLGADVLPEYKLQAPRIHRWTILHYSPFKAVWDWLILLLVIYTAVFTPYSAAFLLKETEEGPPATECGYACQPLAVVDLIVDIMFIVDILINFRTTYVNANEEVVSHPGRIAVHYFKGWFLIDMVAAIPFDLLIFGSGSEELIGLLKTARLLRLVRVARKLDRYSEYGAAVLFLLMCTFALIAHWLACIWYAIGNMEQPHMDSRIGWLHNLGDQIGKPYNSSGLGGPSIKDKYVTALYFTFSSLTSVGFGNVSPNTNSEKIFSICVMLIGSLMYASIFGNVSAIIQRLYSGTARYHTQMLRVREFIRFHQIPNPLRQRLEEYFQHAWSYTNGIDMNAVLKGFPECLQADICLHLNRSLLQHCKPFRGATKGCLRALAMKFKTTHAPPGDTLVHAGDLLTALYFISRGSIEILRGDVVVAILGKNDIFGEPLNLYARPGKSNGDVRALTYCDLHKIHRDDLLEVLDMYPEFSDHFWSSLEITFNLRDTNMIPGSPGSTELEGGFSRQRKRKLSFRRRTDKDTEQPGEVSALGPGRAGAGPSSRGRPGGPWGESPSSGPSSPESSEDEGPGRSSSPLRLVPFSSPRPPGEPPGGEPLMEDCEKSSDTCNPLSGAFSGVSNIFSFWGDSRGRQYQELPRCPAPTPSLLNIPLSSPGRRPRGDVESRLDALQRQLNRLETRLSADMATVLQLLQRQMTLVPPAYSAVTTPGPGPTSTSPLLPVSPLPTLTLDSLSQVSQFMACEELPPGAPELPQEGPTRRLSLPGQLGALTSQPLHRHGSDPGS
Outline: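 U2OS cells transduced with hERG via BacMam (MOI ~100), plated 2000/well, loaded with FluxOR thallium dye, compound ~10 min, then stimulation buffer; fluorescence decrease read kinetically; AC50 from Hill fits.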

[13] = biological target: Luciferin 4-monooxygenase (Photinus pyralis) (UniProt P08659); assay: Biochemical firefly luciferase enzyme assay for NPC (AID 624030; active = well fitted curve in the direction sought with a large enough effect; an effect the other way counts as inactive or inconclusive; also: nearly all actives have a fitted effect of over 70% in size; also: potency is read from the fitted curve at half-maximal effect)
Luciferin 4-monooxygenase (Photinus pyralis), sequence (P08659 whole entry, looked up): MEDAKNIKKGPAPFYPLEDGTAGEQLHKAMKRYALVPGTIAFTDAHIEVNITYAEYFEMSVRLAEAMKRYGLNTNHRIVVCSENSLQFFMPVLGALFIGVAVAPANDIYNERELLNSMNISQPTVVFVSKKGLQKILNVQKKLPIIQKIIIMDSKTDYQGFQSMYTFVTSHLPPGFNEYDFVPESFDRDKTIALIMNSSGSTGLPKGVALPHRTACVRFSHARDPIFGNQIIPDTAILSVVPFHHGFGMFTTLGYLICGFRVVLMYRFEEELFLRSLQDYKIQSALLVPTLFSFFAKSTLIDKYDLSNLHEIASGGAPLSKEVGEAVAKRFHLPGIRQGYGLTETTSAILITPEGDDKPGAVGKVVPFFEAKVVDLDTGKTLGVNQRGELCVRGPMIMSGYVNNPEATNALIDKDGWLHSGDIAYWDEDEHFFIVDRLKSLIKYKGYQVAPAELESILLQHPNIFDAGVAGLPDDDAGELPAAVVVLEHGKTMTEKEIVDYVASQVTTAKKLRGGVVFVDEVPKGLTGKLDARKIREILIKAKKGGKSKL
Outline: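 Counter-screen for direct inhibition of the luciferase enzyme by approved-drug library compounds, run at 10 nM enzyme in 50 mM Tris acetate (final). Luminescence was read within 5 min of enzyme-buffer addition and normalized to PTC124 versus DMSO (0%).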

[14] = S16 Schwann cell viability assay (CellTiter-Glo assay) (AID 624031; active = well fitted curve in the direction sought with a large enough effect; an effect the other way counts as inactive or inconclusive; also: nearly all actives have a fitted effect of over 70% in size; also: potency is read from the fitted curve at half-maximal effect)
Outline: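 CellTiter-Glo ATP luminescence counter-screen in untransfected S16 rat Schwann cells, 24h compound exposure at 37 degree Celsius after overnight seeding (500-750 cells/well); response scaled between cell-free wells and DMSO (0% activity), curves classed by r2 and magnitude.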

[15] = S16 Schwann cell PMP22 intronic element firefly luciferase assay (AID 624032; active = well fitted curve in the direction sought with a large enough effect; an effect the other way counts as inactive or inconclusive; also: nearly all actives have a fitted effect of over 30% in size; also: potency is read from the fitted curve at half-maximal effect)
Outline: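 Rat S16 Schwann cells stably carrying a PMP22 intronic element-driven Fluc reporter were seeded overnight, then exposed to compounds for 24 h at 37 °C. Luminescence was normalized to PTC124 (positive control) and DMSO (0% activity).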

[16] = S16 Schwann cell PMP22 intronic element beta-lactamase assay (AID 624044); also: nearly all actives have a fitted effect of over 15% in size; also: potency is read from the fitted curve at half-maximal effect
Outline: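 Rat S16 Schwann cells with beta-Lac driven by a PMP22 intronic element, compound-treated 24 h at 37 °C. LiveBLAzer FRET B/G read: 460 nm normalized to potassium clavulanate vs DMSO; 535 nm FRET as viability; concentration-effect curves classified.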

[17] = biological target: Thyroid hormone receptor beta (Homo sapiens) (UniProt P10828); assay: qHTS assay for small molecule antagonists of thyroid hormone receptor beta signaling (AID 588547; active = well fitted inhibition curve with a large enough effect in the signal ratio, with a control signal flat, not every such curve was filed as active; the % refers to the signal ratio;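 also: cells stimulated with 0.4 nM T3 agonist during compound exposure; series mostly up to about 77 µM; % is scaled to controls: 0 for no effect and ±100 for the full control effect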); conditions: TR-UAS-bla HEK293, beta-lactamase ratio, antagonist mode, 18 h
Outline: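 TR-UAS-bla GripTite HEK293 cells in 2% charcoal/dextran FBS medium were preincubated 4 h at 37 C, given compound (0.59 nM to 92 uM) plus 0.4 nM T3 (final) for 18 h, then CCF4 for 2 h at RT; Hill fit gave IC50.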

[18] = qHTS of Trypanosoma Brucei Inhibitors: LOPAC Validation (AID 624147; active = well fitted curve in the direction sought with a large enough effect; an effect the other way counts as inactive or inconclusive; also: 0% is about no effect)
Outline: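 T. brucei PYK with substrate was exposed to pin-transferred compounds across a concentration series, then started with 130 uM ADP (final). After 45 min at room temperature, Kinase-Glo Plus luminescence was read, normalized and curve-fitted.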

Nc1cc(-c2ccncc2)c[nH]c1=O
inactive: Potency [1] | outcome [3] | Potency [4] | outcome [5] | outcome [6] | outcome [8] | outcome [9] | max response [11] -6.86% | Potency [12] | Potency [13] | Potency [14] | Potency [15] | Potency [16]
50.9%: max response [2]
-6.03%: max response [10]
3.04%: max response [7]

O=C1NC(O)=NC1(c1ccccc1)c1ccccc1
inactive: Potency [12]

CCCCCCCCCCCCCCCC(=O)OC(C)C
0.385%: max response [7]
-23.5%: max response [2]
inactive: outcome [5] | outcome [6] | outcome [8] | outcome [9] | max response [11] 8.58% | activity change % (negative = inhibition) [17] -1.02% | Potency [12] | Potency [13] | Potency [14] | Potency [15] | Potency [16]
-10.7%: max response [10]

Nc1nc2ccc([N+](=O)[O-])cc2s1
inactive: outcome [3] | outcome [5] | outcome [6] | max response [11] 16.9% | activity change % (negative = inhibition) [17] -2.47% | Potency [12]
42.6%: max response [2]
0.666%: max response [10]

COc1cccc2c1C(=O)c1c(O)c3c(c(O)c1C2=O)C[C@@](O)(C(=O)CO)C[C@@H]3O[C@H]1C[C@H](N)[C@H](O[C@@H]2CCCCO2)[C@H](C)O1
inactive: Potency [12]

CCCOC(=O)c1ccc(O)cc1
inactive: Potency [1] | outcome [3] | outcome [5] | outcome [6] | outcome [8] | outcome [9] | max response [11] -6.42% and -2.27% and -9.81% | activity change % (negative = inhibition) [17] -17.9% and -8.82% and 6.79% | Potency [12] | Potency [13] | Potency [14] | Potency [15] | Potency [16]
-12% and 3.27% and -2.1%: max response [10]
7.9% and -17%: max response [2]
-11.1% and -2.66% and -11%: max response [7]
inactive and 35.5 µM (active): Potency [4]

CN(C)c1ccc(N=NS(=O)(=O)O)cc1
49.1%: max response [2]
-9.95% and 2.36%: max response [10]
inactive: outcome [5] | outcome [6] | outcome [8] | outcome [9] | max response [11] -16.5% and -8.55% | activity change % (negative = inhibition) [17] -11.7% | Potency [12]
-5.77%: max response [7]

C#C[C@]1(O)CC[C@H]2[C@@H]3CCc4cc(O)ccc4[C@H]3CC[C@@]21C
inactive: outcome [9] | activity change % (negative = inhibition) [17] -23% | Potency [12] | Potency [14] | Potency [16]
-35.1% and -42.8%: max response [2]
active: Potency [1] 10 µM and 12.6 µM | Potency [15] 12.8 µM

COc1cc(CNC(=O)CCCC/C=C/C(C)C)ccc1O
9.1%: max response [10]
7.93% and 37.4%: max response [2]
3.03% and 16.9%: max response [7]
inactive: Potency [1] | Potency [4] | outcome [5] | outcome [6] | outcome [8] | outcome [9] | max response [11] 4.06% | activity change % (negative = inhibition) [17] 11.7% and 10.6% | Potency [12] | Potency [13] | Potency [14] | Potency [16]

CN1CCC[C@H]1c1cccnc1
inactive: outcome [3] | Potency [4] | outcome [5] | outcome [6] | outcome [9] | activity change % (negative = inhibition) [17] -9.11% and 5.66% | Potency [12] | Potency [18]

CCCCCCCCCCCCCCCCCC(=O)O
-4.53% and -8.3% and -3.54%: max response [10]
inactive: outcome [3] | Potency [4] | outcome [8] | max response [11] -9.45% and 1.81% and 3.06% | Potency [12] | Potency [13] | Potency [14] | Potency [15] | Potency [16]
13.3% and -12.8% and -7.59%: max response [7]

Nc1ccc(O)c([N+](=O)[O-])c1
41.6% and 11.8%: max response [2]
inactive: Potency [1] | Potency [4] | outcome [5] | outcome [6] | outcome [8] | outcome [9] | max response [11] 32% and 10.1% | activity change % (negative = inhibition) [17] 3.22% and -23.9% | Potency [12]
-11.3%: max response [7]
-7.08% and 0.284%: max response [10]

O=C(O)/C=C\C(=O)O
-5.8%: max response [7]
-10.6%: max response [2]
inactive: Potency [1] | outcome [5] | outcome [6] | outcome [8] | outcome [9] | max response [11] 2.25% | activity change % (negative = inhibition) [17] -2.36%
0.438%: max response [10]

CC1(C)S[C@@H]2[C@H](NC(=O)[C@H](N)c3ccccc3)C(=O)N2[C@H]1C(=O)O
inactive: outcome [3] | outcome [8] | max response [11] -0.87%
-24.6%: max response [7]
-6.23%: max response [10]

O=C(O)[C@H](O)[C@@H](O)[C@H](O)[C@H](O)CO
-12.4%: max response [7]
-7.65%: max response [10]
8.66%: max response [2]
inactive: outcome [3] | Potency [4] | outcome [5] | outcome [6] | outcome [8] | outcome [9] | max response [11] 4.17% | activity change % (negative = inhibition) [17] 19.6% | Potency [12] | Potency [13] | Potency [14] | Potency [15]

N=C1N=C(N)c2cc3ccccc3cc21
12.6%: max response [7]
-9.13%: max response [10]
inactive: outcome [5] | outcome [6] | outcome [8] | outcome [9] | max response [11] 48.9% | activity change % (negative = inhibition) [17] 8.6% | Potency [13]

CC(=O)O[C@H]1C[C@@]2(C)[C@@H](C[C@@H](O)[C@H]3[C@@]4(C)CC[C@@H](O)[C@@H](C)[C@@H]4CC[C@@]32C)/C1=C(\CCC=C(C)C)C(=O)O
inactive: Potency [12]

CCCCCC[C@@H](O)C/C=C\CCCCCCCC(=O)O
inactive: Potency [12] | Potency [13] | Potency [14] | Potency [15] | Potency [16]

COC(=O)[C@H]1[C@H]2C[C@@H]3c4[nH]c5cc(OC)ccc5c4CCN3C[C@H]2C[C@@H](OC(=O)/C=C/c2cc(OC)c(OC)c(OC)c2)[C@@H]1OC
active: Potency [12] 7.94 µM

C[S+](CC[C@H](N)C(=O)O)C[C@H]1O[C@@H](n2cnc3c(N)ncnc32)[C@H](O)[C@@H]1O (stereo partly specified)
inactive: Potency [12] | Potency [13] | Potency [14]

Nc1ccc(C(=O)O)c(O)c1
inactive: Potency [12] | Potency [13] | Potency [14] | Potency [15]

O=C1C(SCCO)=C(SCCO)C(=O)c2ccccc21
inactive: Potency [12]

Cc1c(C(=O)O)c(O)cc2c1C(=O)c1c(O)c([C@@H]3O[C@H](CO)[C@@H](O)[C@H](O)[C@H]3O)c(O)c(O)c1C2=O
inactive: Potency [12]

[O-][n+]1ccccc1SSc1cccc[n+]1[O-]
active: Potency [13] 2.56 µM | Potency [14] 12.8 µM | Potency [15] 0.361 µM | Potency [16] 1.12 µM
inactive: Potency [12]

O=C1CC[C@@H](C(=O)N2CSC[C@H]2C(=O)O)N1 ([pGlu]-[Thz]-OH)
inactive: Potency [12] | Potency [13] | Potency [14] | Potency [15] | Potency [16]
